According to PubChem BioAssay (NCATS):
Several values for one entry are separate records, joined by “and”; a condition that tells them apart may be missing. Equal values may be shown once. Records with an inconclusive call do not appear. Activity calls are given as the source filed them. Unless noted, calls come from the whole dose curve; as a rule, active = well fitted curve in the direction sought with a large enough effect; inconclusive = small, poorly fitted or top-dose-only effect, or another doubt; inactive = no such curve, though single readings can be large; an effect the other way counts as inactive or inconclusive.

Tests used:
[1] = Cell Viability - LYMP2-019 (AID 973);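 note: 0% = DMSO alone and full effect = 92 µM tetraoctylammonium bromide; nearly all actives have a fitted effect of over 55% in size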
Procedure, shortened: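 Cells plated at 2500/well and allowed 5 hr at 37 C before compound addition. After 24 hr incubation, CellTiter-Glo reagent was added, plates sat 30 min at room temperature, and luminescence was recorded.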

[2] = Cell Viability - LYMP2-021 (AID 974);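 note: compound exposure lasts 24 hours at 37 °C; % is set by controls: 0 for no effect and ±100 for the full control effect; nearly all actives have a fitted effect of over 55% in size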
Procedure, shortened: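 Concentration-response cytotoxicity in a human lymphoblastoid line: 24 hr treatment at 37 C in complete culture medium, tetraoctylammonium bromide as positive control, luminescent ATP quantitation as viability measure.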

[3] = Cell Viability - LYMP2-023 (AID 975);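 note: cellular ATP measured by luciferase luminescence as viability proxy; plate controls were DMSO only for no effect and 92 µM tetraoctylammonium bromide control for full effect; nearly all actives have a fitted effect of over 55% in size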
Procedure, shortened: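 Concentration-dependent drop in intracellular ATP measures acute cytotoxicity in a human lymphoblastoid line treated for 24 hours in complete culture medium. AC50 values are taken from Hill-equation fits of qHTS data.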

[4] = Cell Viability - LYMP2-002 (AID 977);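 note: compound exposure lasted 24 h at 37 °C; plate controls were DMSO only for no effect and 92 µM tetraoctylammonium bromide for full effect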
Procedure, shortened: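 Human lymphoblastoid LYMP2-002 cells, 2500 per well, exposed to compounds for 24 h at 37 C in complete medium; viability read as intracellular ATP by CellTiter-Glo luminescence, AC50 from Hill fits.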

[5] = Cell Viability - LYMP2-006 (AID 978); note: % is set by controls: 0 for no effect and ±100 for the full control effect; nearly all actives have a fitted effect of over 60% in size
Procedure, shortened: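 qHTS, 1536-well; 2500 cells/well, 5 hr 37 C; cpd 24 hr 37 C; CellTiter-Glo 30 min RT; luminescence. Tetraoctylammonium bromide pos. ctrl. AC50 via Hill eqn.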

[6] = Cell Viability - LYMP2-007 (AID 979);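 note: cells exposed to compound for 24 h before reading; 0% = DMSO only and the negative end = 92 µM tetraoctylammonium bromide; nearly all actives have a fitted effect of over 60% in size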
Procedure, shortened: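 Acute toxicity is scored as a concentration-dependent fall in intracellular ATP in human lymphoblastoid cells treated 24 hr at 37 C, measured by luciferase luminescence; Hill-equation modelling yields AC50.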

[7] = Cell Viability - LYMP2-008 (AID 980); note: % is set by controls: 0 for no effect and ±100 for the full control effect; nearly all actives have a fitted effect of over 60% in size
Procedure, shortened: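 Acute cytotoxicity is scored as concentration-dependent loss of cellular ATP in a human lymphoblastoid line after 24 hr treatment at 37 C. ATP is quantified by luciferase luminescence.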

[8] = Cell Viability - LYMP2-010 (AID 981); note: % is set by controls: 0 for no effect and ±100 for the full control effect; nearly all actives have a fitted effect of over 55% in size
Procedure, shortened: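 Acute toxicity is scored as a concentration-dependent loss of cellular ATP in human lymphoblastoid cells after 24 hr compound exposure in complete medium. Tetraoctylammonium bromide is the positive control.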

[9] = Cell Viability - LYMP2-012 (AID 982)
[10] = Cell Viability - LYMP2-014 (AID 983);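 note: plate controls were DMSO only for no effect and 92 µM tetraoctylammonium bromide for full effect; nearly all actives have a fitted effect of over 50% in size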
Procedure, shortened: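 Decrease in intracellular ATP after 24 hr treatment at 37 C, measured by luciferase luminescence, indicated cytotoxicity. Concentration-response data were fitted with the standard Hill equation to give AC50.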

[11] = Cell Viability - LYMP2-016 (AID 984)
Procedure, shortened: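 qHTS, 1536-well: 2500 LYMP2-016 cells/well, 5 hr 37 C, compound added, 24 hr 37 C, CellTiter-Glo 30 min RT, luminescence. Tetraoctylammonium bromide positive control. AC50 via Hill fit.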

[12] = Cell Viability - LYMP2-020 (AID 986)
Procedure, shortened: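 Acute cytotoxicity in a human lymphoblastoid line is scored as a concentration-dependent fall in cellular ATP after 24 hr at 37 C in complete medium. The positive control is tetraoctylammonium bromide, and potency is given as Hill-fit AC50.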

[13] = Cell Viability - LYMP2-022 (AID 987)
Procedure, shortened: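 Acute toxicity in a human lymphoblastoid line is scored as decreased intracellular ATP after 24 hr compound treatment at 37 C. ATP is measured by CellTiter-Glo luminescence; curves are fitted with the Hill equation to give AC50.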

[14] = Cell Viability - LYMP2-024 (AID 988);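 note: plate controls were DMSO only for no effect and 92 µM tetraoctylammonium bromide for full effect; nearly all actives have a fitted effect of over 60% in size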
Procedure, shortened: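 Acute toxicity is measured as concentration-dependent loss of intracellular ATP in a human lymphoblastoid line treated 24 hours at 37 C. Luciferase luminescence quantifies ATP; AC50 values come from standard Hill-equation modelling.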

[15] = Cell Viability - LYMP2-026 (AID 989); note: % is set by controls: 0 for no effect and ±100 for the full control effect; nearly all actives have a fitted effect of over 50% in size
Procedure, shortened: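 Concentration-dependent loss of intracellular ATP in human lymphoblastoid cells after 24 hr at 37 C, quantified by luciferase luminescence. AC50 derived from standard Hill equation.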

[16] = Cell Viability - LYMP1-002 - Assay at 24 hr (AID 993); note: % is set by controls: 0 for no effect and ±100 for the full control effect
Procedure, shortened: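 qHTS, LYMP1-002 lymphoblastoid, 24 h cpd, 37 C, CellTiter-Glo ATP luminescence; AC50 via Hill eq.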

[17] = Cell Viability - LYMP1-002 - Assay at 40 hr (AID 994)
Procedure, shortened: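 Viability in the human lymphoblastoid line was measured as intracellular ATP via CellTiter-Glo after 40 hr compound exposure. Tetraoctylammonium bromide served as positive control.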

[18] = target: ATP-dependent 6-phosphofructokinase (Trypanosoma brucei brucei) (UniProt O15648); experiment: qHTS Assay to Find Inhibitors of T. brucei phosphofructokinase: hit validation (AID 492961); note: % is set by controls: 0 for no effect and ±100 for the full control effect
Sequence of ATP-dependent 6-phosphofructokinase (Trypanosoma brucei brucei) (O15648 whole entry, looked up): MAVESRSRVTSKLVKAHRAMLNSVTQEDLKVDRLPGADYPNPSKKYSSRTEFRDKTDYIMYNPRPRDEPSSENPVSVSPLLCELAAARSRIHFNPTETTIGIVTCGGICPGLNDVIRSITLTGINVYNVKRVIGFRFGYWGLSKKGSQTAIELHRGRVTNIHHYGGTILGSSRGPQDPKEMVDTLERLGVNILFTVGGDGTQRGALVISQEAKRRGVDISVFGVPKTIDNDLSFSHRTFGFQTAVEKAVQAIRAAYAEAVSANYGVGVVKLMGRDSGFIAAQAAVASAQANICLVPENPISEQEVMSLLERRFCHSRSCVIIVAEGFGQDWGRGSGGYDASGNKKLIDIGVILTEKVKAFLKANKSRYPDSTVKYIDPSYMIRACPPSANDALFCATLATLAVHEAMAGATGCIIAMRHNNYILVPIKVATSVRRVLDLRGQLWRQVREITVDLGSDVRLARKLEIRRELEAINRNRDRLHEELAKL
Procedure, shortened: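 Luminescence from ADP-Glo reports ADP generated as T. brucei PFK (1.25 nM) phosphorylates 0.5 mM fructose-6-phosphate using 0.1 mM ATP. Reactions ran 45 min at room temperature, pH 8.0.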

[19] = target: Estrogen receptor (Homo sapiens) (UniProt P03372); experiment: qHTS assay for small molecule antagonists of estrogen receptor alpha signaling (AID 588513; active = well fitted curve in the direction sought with a large enough effect in the signal ratio, with a control signal flat, not every such curve was filed as active; the % refers to the signal ratio; note: % is set by controls: 0 for no effect and ±100 for the full control effect)
Sequence of Estrogen receptor (Homo sapiens) (P03372 whole entry, looked up): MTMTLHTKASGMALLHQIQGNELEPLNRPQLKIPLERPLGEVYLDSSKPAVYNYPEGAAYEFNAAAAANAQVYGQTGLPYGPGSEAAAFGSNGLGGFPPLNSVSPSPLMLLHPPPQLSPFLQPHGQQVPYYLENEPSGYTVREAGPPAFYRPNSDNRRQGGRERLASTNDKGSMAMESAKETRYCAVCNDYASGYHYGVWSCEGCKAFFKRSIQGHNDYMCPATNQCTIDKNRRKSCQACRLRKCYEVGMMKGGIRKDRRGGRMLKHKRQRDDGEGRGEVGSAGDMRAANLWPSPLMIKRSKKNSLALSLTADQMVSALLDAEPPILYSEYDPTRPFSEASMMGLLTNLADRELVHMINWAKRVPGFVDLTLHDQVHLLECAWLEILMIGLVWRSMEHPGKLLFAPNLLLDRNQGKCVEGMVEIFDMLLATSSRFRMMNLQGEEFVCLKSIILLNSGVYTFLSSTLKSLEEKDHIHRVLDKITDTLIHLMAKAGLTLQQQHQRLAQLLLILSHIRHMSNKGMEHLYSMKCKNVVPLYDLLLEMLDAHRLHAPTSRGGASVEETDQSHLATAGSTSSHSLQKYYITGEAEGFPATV
Procedure, shortened: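 Beta-lactamase reporter, antagonist mode, HEK 293 GripTite cells; 0.5nM E2 stimulus, 18 h, 37 C; CCF4 dye 2 h RT; fluorescence. IC50 and efficacy from Hill fits, normalized to E2 and DMSO.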

[20] = target: Estrogen receptor (Homo sapiens) (UniProt P03372); experiment: qHTS assay for small molecule agonists of estrogen receptor alpha signaling (AID 588514; calls by dose curve;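 note: 0% = vehicle only and 100% = reference agonist; nearly all actives have a fitted effect of over 70% in size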)
Procedure, shortened: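 Reporter-gene assay. […] controls beta-lactamase in HEK 293 GripTite cells; after 18 hrs with compound, CCF4 substrate is added for 2 hrs and fluorescence is read.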

[21] = qHTS assay for small molecule antagonists of peroxisome proliferator-activated receptor delta signaling (AID 588535; active = well fitted inhibition curve with a large enough effect in the signal ratio, with a control signal flat, not every such curve was filed as active; the % refers to the signal ratio;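 for max response: cells co-treated with a PPAR-delta agonist as stimulator during compound exposure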); settings: HEK293T PPARd-UAS-bla, beta-lactamase FRET ratio, 18 h; 460 nm channel
Procedure, shortened: (§1)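 Cells were seeded at 4000 per well in assay medium containing 2% charcoal/dextran FBS and held 5 hrs at 37 C. Compounds were then added for 18 hrs. CCF4 substrate was applied for 2 hrs at room temperature before fluorescence reading.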

[22] = target: Peroxisome proliferator-activated receptor delta (Homo sapiens) (UniProt Q03181); experiment: as above
Sequence of Peroxisome proliferator-activated receptor delta (Homo sapiens) (Q03181 whole entry, looked up): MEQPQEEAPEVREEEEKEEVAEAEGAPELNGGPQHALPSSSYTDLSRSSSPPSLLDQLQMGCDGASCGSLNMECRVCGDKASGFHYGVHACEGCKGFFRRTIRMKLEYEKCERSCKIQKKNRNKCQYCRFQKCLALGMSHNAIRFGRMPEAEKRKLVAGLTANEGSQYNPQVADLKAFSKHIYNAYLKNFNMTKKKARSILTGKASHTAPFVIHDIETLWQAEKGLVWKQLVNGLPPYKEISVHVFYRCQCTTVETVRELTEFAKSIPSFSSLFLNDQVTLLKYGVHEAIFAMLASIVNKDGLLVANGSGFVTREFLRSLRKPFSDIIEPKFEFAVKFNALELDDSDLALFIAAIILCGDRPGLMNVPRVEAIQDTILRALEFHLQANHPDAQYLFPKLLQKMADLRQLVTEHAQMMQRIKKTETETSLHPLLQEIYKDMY
Procedure, shortened: as §1

[23] = target: Peroxisome proliferator-activated receptor gamma (Homo sapiens) (UniProt P37231); experiment: qHTS assay for small molecule agonists of peroxisome proliferator-activated receptor gamma signaling (AID 588536; active = well fitted curve in the direction sought with a large enough effect in the signal ratio, with a control signal flat, not every such curve was filed as active; the % refers to the signal ratio;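 note: 0% = DMSO basal wells and 100% = rosiglitazone at 2 µM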)
Sequence of Peroxisome proliferator-activated receptor gamma (Homo sapiens) (P37231 whole entry, looked up): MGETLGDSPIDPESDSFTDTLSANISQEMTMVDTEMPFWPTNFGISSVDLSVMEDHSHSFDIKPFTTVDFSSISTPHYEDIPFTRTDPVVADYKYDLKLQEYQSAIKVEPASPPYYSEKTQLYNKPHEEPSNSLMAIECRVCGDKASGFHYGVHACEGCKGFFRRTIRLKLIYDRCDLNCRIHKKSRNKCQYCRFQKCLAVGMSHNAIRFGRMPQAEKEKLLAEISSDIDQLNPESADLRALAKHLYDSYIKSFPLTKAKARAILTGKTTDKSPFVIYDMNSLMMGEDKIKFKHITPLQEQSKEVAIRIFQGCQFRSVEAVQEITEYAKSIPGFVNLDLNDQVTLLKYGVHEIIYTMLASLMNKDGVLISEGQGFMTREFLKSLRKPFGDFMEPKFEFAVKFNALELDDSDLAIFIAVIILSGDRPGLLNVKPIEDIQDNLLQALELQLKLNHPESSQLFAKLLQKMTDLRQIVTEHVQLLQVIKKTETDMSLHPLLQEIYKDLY
Procedure, shortened: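 PPAR-gamma-UAS-bla HEK293 cells in medium with 1% charcoal/dextran-treated FBS were exposed to compounds for 16 h at 37 C. Beta-lactamase activity was read with CCF4 substrate (405 nm excitation, 460/530 nm emission).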

[24] = target: Vitamin D3 receptor (Homo sapiens) (UniProt P11473); experiment: qHTS assay for small molecule antagonists of vitamin D receptor signaling (AID 588541; calls by dose curve;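 note: receptor activated by calcitriol during compound treatment; % is set by controls: 0 for no effect and ±100 for the full control effect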)
Sequence of Vitamin D3 receptor (Homo sapiens) (P11473 whole entry, looked up): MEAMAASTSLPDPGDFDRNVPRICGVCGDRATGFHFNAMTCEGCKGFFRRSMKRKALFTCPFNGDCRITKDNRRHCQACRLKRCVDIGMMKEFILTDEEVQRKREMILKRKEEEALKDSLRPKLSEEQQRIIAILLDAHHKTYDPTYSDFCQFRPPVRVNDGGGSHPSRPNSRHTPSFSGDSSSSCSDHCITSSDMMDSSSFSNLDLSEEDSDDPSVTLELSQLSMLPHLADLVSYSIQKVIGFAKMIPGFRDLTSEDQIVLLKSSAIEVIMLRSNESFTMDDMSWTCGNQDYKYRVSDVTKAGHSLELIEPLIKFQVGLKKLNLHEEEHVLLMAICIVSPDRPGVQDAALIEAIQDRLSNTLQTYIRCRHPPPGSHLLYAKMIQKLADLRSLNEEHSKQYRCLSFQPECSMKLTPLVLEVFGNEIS
Procedure, shortened: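 VDR-UAS-bla HEK293T cells in 2% charcoal-stripped FBS were stimulated with 1-alpha,25-dihydroxyvitamin D3 (3 nM final) plus compound for 16 h at 37 C. The beta-lactamase CCF4 readout was normalized to 50 nM agonist and DMSO, and Hill fits gave IC50.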

[25] = target: Vitamin D3 receptor (Homo sapiens) (UniProt P11473); experiment: qHTS assay for small molecule agonists of vitamin D receptor signaling (AID 588543; calls by dose curve;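 note: 0% = DMSO basal and 100% = reference agonist control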)
Procedure, shortened: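 β-lactamase reporter, VDR-UAS-bla HEK293T, agonist mode. Cells plated 5 h at 37 °C, compound titration 16 h at 37 °C, CCF4 dye 2 h RT, ratio 460/530 nm. Hill fit → EC50, efficacy vs 50 nM 1α,25-(OH)2D3.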

[26] = qHTS assay for small molecule agonists of retinoid X receptor alpha signaling (AID 588544; calls by dose curve;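 for activation: 0% = DMSO basal wells and 100% = reference agonist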); settings: HEK293T RXRa-UAS-bla, beta-lactamase reporter, 18 h; 530 nm emission
[27] = target: Retinoic acid receptor RXR-alpha (Homo sapiens) (UniProt P19793); experiment: as above
Sequence of Retinoic acid receptor RXR-alpha (Homo sapiens) (P19793 whole entry, looked up): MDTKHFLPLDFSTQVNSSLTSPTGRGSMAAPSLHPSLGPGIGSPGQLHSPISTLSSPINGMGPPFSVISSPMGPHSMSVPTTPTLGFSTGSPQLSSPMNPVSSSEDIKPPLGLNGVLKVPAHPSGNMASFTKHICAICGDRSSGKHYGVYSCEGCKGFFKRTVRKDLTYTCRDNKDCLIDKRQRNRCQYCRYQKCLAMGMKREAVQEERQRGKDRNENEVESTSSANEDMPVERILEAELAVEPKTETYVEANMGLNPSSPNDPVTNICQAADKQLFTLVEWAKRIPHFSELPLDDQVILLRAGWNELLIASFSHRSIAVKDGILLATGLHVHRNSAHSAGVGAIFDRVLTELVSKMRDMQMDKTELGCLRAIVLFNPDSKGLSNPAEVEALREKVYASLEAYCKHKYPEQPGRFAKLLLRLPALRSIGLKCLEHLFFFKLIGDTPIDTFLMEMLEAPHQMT

[28] = target: Thyroid hormone receptor beta (Homo sapiens) (UniProt P10828); experiment: qHTS assay for small molecule agonists of thyroid hormone receptor beta signaling (AID 588545; calls by dose curve;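 note: 0% = DMSO only and 100% = 10 nM T3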)
Sequence of Thyroid hormone receptor beta (Homo sapiens) (P10828 whole entry, looked up): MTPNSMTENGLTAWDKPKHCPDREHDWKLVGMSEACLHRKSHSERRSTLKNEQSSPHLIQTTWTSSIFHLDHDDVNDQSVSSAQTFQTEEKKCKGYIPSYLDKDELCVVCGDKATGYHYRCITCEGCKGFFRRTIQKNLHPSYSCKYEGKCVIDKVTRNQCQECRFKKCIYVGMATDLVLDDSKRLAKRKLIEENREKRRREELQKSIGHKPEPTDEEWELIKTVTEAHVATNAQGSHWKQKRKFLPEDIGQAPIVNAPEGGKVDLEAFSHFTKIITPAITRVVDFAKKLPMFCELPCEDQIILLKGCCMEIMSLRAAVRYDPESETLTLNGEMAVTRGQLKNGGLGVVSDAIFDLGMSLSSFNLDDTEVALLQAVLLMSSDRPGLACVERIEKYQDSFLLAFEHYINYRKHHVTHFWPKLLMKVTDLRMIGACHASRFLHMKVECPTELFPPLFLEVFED
Procedure, shortened: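 Efficacy and EC50 values derive from Hill fits of qHTS titration data, normalized to 10 nM T3 and DMSO-only wells. HEK 293 reporter cells were stimulated for 18 hrs at 37 C, with beta-lactamase activity measured by CCF4 fluorescence.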

[29] = qHTS assay for small molecule antagonists of retinoid X receptor alpha signaling (AID 588546; active = well fitted inhibition curve with a large enough effect in the signal ratio, with a control signal flat, not every such curve was filed as active; the % refers to the signal ratio); settings: HEK293T RXRa-UAS-bla, beta-lactamase ratio, antagonist mode; measured here: W530 green channel, cytotoxicity proxy
Procedure, shortened: (§2)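 Beta-lactamase reporter inhibition, read as CCF4 fluorescence ratio (ex 405, em 460/530 nm) after 2 h at RT. HEK293T UAS-bla cells, 2500/well, were stimulated with 9-cis-RA at 500 or 100 nM final alongside test compound for 18 h at 37 C.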

[30] = target: Retinoic acid receptor RXR-alpha (Homo sapiens) (UniProt P19793); experiment: as above; settings: HEK293T RXRa-UAS-bla, beta-lactamase ratio, antagonist mode
Procedure, shortened: as §2

[31] = target: Thyroid hormone receptor beta (Homo sapiens) (UniProt P10828); experiment: qHTS assay for small molecule antagonists of thyroid hormone receptor beta signaling (AID 588547; active = well fitted inhibition curve with a large enough effect in the signal ratio, with a control signal flat, not every such curve was filed as active; the % refers to the signal ratio); settings: TR-UAS-bla HEK293, beta-lactamase ratio, antagonist mode, 18 h
Procedure, shortened: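 TR-UAS-bla GripTite HEK293 cells in 2% charcoal/dextran FBS medium; compounds 0.59 nM to 92 uM with T3 at 0.4nM final, 18 h at 37 C. Beta-lactamase read by CCF4 fluorescence (460/530 nm); Hill fits gave IC50 and efficacy.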

[32] = target: Luciferin 4-monooxygenase (Photinus pyralis) (UniProt P08659); experiment: Biochemical firefly luciferase enzyme assay for NPC (AID 624030);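 note: purified P. pyralis luciferase at 10 nM with luciferin and ATP substrate; 0% = DMSO and -100% = full luciferase inhibition by PTC124 control; nearly all actives have a fitted effect of over 70% in size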
Sequence of Luciferin 4-monooxygenase (Photinus pyralis) (P08659 whole entry, looked up): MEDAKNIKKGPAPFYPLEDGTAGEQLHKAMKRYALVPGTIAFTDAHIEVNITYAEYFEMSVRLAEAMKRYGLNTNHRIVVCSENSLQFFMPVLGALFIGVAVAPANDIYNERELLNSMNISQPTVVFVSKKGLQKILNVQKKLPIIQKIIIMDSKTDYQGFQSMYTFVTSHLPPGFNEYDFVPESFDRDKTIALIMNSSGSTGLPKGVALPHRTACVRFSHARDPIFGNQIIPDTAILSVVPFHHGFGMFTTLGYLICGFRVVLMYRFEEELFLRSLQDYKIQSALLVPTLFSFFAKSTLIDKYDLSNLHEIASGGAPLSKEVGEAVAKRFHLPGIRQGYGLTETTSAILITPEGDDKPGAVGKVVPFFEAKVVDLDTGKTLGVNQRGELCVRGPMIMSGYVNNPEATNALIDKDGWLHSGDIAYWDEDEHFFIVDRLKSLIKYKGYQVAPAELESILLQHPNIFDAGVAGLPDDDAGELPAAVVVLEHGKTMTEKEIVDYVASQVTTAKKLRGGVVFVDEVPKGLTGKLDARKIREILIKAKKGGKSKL
Procedure, shortened: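 Purified P. pyralis luciferase at 10 nM in 50 mM Tris Acetate (final), luminescence read within 5 minutes of enzyme addition to compounds. Activity normalised to PTC124 versus DMSO; concentration-response curves classed by r2, magnitude and activity.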

[33] = S16 Schwann cell viability assay (CellTiter-Glo assay) (AID 624031);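 note: cellular ATP luminescence as a viability measure; plate controls were DMSO-treated cells for no effect and cell-free wells for full effect; nearly all actives have a fitted effect of over 70% in size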
Procedure, shortened: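 Untransfected S16 rat Schwann cells; compound 24 h, 37 °C/5% CO2; CellTiter-Glo ATP luminescence. % activity vs no-cell wells and DMSO controls (0%); concentration-effect curves classed by r2, response magnitude, activity.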

[34] = S16 Schwann cell PMP22 intronic element firefly luciferase assay (AID 624032);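 note: plate controls were DMSO for no effect and PTC124 positive control mean for full effect; nearly all actives have a fitted effect of over 30% in size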
Procedure, shortened: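 Rat S16 Schwann cells stably carrying firefly luciferase driven by a PMP22 intronic element, in 10% FBS, treated 24 h at 37 C. ONE-Glo luminescence normalized to PTC124 control and DMSO (0%); curves classed by r2, magnitude and activity.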

[35] = S16 Schwann cell PMP22 intronic element beta-lactamase assay (AID 624044; calls by dose curve;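 note: 0% = DMSO and -100% = potassium clavulanate positive control; nearly all actives have a fitted effect of over 15% in size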); settings: S16 rat Schwann cells, PMP22 element beta-lactamase FRET, 24 h; ratio activity, negative = inhibition: at 38.3 µM (top of the series)
Procedure, shortened: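 Rat S16 Schwann cells with beta-Lac driven by a PMP22 intronic element, compound-treated 24 h at 37 °C. LiveBLAzer FRET B/G read: 460 nm normalized to potassium clavulanate vs DMSO; 535 nm FRET as viability; concentration-effect curves classified.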

[36] = qHTS assay for small molecule agonists of the antioxidant response element (ARE) signaling pathway (AID 651741; active = well fitted activation curve with a large enough effect in the signal ratio; the % refers to the signal ratio; note: % of control where 0% means no effect)
Procedure, shortened: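 HepG2 ARE-bla cells plated at 2,000 cells/well and incubated 5 h at 37 C/5% CO2 received 23 nL compound in DMSO. After 16 h at 37 C, LiveBLAzer B/G FRET substrate was applied for 2 h at room temperature and fluorescence read.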

CN1[C@H]2CC(OC(=O)[C@H](CO)c3ccccc3)C[C@H]1[C@H]1O[C@H]12 (stereo partly specified)
3.87% and -2.7%: max response [26]
-6.66% and 15.5%: max response [21]
-12.3% and -10.2%: max response [29]
inactive: Potency [1] | Potency [2] | Potency [3] | Potency [4] | Potency [5] | Potency [6] | Potency [7] | Potency [8] | Potency [9] | Potency [10] | Potency [11] | Potency [12] | Potency [13] | Potency [14] | Potency [15] | Potency [16] | Potency [17] | Potency [18] | Potency [19] | outcome [20] | outcome [22] | outcome [23] | Potency [24] | outcome [25] | outcome [27] | outcome [28] | max response [30] -1.24% and 3.3% | activity change % (negative = inhibition) [31] -22.7% and -1.59% | Potency [32] | Potency [33] | Potency [34] | Potency [35] | Potency [36]
